Molecular target: T1, BATF;JUNB (human;human, UniProt Q16520;P17275 1-125;148-347, |)
T1 sequence 1: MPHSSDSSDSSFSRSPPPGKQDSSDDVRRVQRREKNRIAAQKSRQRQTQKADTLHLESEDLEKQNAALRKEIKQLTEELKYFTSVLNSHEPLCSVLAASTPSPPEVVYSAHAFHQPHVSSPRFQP
T1 sequence 2: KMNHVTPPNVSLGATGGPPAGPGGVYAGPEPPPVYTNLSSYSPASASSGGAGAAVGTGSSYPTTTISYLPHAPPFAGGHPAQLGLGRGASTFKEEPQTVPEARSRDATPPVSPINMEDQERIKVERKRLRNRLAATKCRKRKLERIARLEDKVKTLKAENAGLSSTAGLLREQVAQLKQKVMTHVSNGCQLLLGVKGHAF
Assay: Spec-seq (EMSA and sequencing of bound and unbound bands); 100 nM BATFx-JUNB, 1 uM dsDNA library, 50 mM K acetate, 20 mM Tris-acetate, 10 mM Mg acetate, 100 ug/ml BSA, pH 7.9, 10% glycerol, 30 min on ice; native 9% PAGE at 4 C; low values mean tight binding
Conditions: protein: recombinant;recombinant; tags: N-terminal mCherry-TEV, cleaved off;C-terminal 6His; copies: 1;1; dsDNA, one strand shown
Method in brief: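 The protein, at 100 nM, was incubated with 1 μM double-stranded degenerate DNA library for 30 min on ice in NEB Cutsmart buffer with 10% glycerol, then resolved by native 9% PAGE at 4 °C. Excised bound and unbound bands were PCR-barcoded and Illumina-sequenced, and each sequence's relative binding energy in kT is −ln of its bound/unbound read-count ratio.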

| Sequence | binding signal |
| --- | --- |
| GATAGTCTCATTTTCACCCCGTGAAAGTGTGTCATTGTTCCATTACAGTATCTGT | -0.342 kT |
| GATAGTCTCATTTTCACCCCGTGAAATGAGTAATTTGTTCCATTACAGTATCTGT | -0.4 kT |
| GATAGTCTCATTTTCACCCCGTGAAATTAAGTCATTGTTCCATTACAGTATCTGT | -0.398 kT |
| GATAGTCTCATTTTCACCCCGTGAAATGAGCCATTTGTTCCATTACAGTATCTGT | 0.392 kT |
| GATAGTCTCATTTTCACCCCGTGAAATGACTGAATTGTTCCATTACAGTATCTGT | -0.087 kT |
| GATAGTCTCATTTTCACCCCGTGAAATGAGTTACTTGTTCCATTACAGTATCTGT | 0.198 kT |
| GATAGTCTCATTTTCACCCCGTGAAATGAGTCAGTTGTTCCATTACAGTATCTGT | -0.773 kT |
| GATAGTCTCATTTTCACCCCGTGAAATGACGCCATTGTTCCATTACAGTATCTGT | -0.429 kT |
| GATAGTCTCATTTTCACCCCGTGAAATGAGACAATTGTTCCATTACAGTATCTGT | 0.693 kT |
| GATAGTCTCATTTTCACCCCGTGAAATGACGTCGTTGTTCCATTACAGTATCTGT | -0.291 kT |
| GATAGTCTCATTTTCACCCCGTGAAATGACTAAGTTGTTCCATTACAGTATCTGT | -0.456 kT |
| GATAGTCTCATTTTCACCCCGTGAAAAGAGTCATTTGTTCCATTACAGTATCTGT | -0.155 kT |
| GATAGTCTCATTTTCACCCCGTGAAATGATTCATTTGTTCCATTACAGTATCTGT | -0.784 kT |
| GATAGTCTCATTTTCACCCCGTGAAATGACTTAATTGTTCCATTACAGTATCTGT | -0.138 kT |
| GATAGTCTCATTTTCACCCCGTGAAATGACTCAGTTGTTCCATTACAGTATCTGT | -0.786 kT |

From paper PMC5869772, “Quantitative profiling of BATF family proteins/JUNB/IRF hetero-trimers using Spec-seq”
